Measured values from PubChem BioAssay AID1851 (National Center for Advancing Translational Sciences (NCATS), 2009).
About 5,700 (36%) of roughly 16,000 compounds were called active. Another 24% or so got no clear call; they are omitted. Calls come from the whole dose curve; as a rule, active = well fitted curve in the direction sought with a large enough effect; inconclusive = small, poorly fitted or top-dose-only effect, or effect the other way; inactive = no such curve, though single readings can be large or run the other way. The list shows a part of the results.

Molecular target: Cytochrome P450 1A2 (Homo sapiens) (UniProt P05177)
Sequence (P05177 whole entry, looked up): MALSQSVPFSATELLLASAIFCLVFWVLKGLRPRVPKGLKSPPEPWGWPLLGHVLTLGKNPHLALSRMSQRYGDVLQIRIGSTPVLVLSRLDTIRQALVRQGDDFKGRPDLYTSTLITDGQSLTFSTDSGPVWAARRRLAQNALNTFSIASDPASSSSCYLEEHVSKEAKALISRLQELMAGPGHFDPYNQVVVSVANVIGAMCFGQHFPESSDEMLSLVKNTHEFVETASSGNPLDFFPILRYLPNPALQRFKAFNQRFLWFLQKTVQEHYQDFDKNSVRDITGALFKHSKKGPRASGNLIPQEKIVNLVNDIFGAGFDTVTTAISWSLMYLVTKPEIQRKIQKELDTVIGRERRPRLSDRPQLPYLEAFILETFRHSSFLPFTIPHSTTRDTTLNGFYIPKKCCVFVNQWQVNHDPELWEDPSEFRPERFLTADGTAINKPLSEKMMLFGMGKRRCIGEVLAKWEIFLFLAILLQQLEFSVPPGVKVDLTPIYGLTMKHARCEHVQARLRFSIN
Assay: Cytochrome panel assay with activity outcomes
Conditions: recombinant CYP, pro-luciferin dealkylation, luminescence, p450-cyp1a2; series mostly up to 57.1 µM

With `CCn1c(C)cc(/C=C2\NC(=O)N(Cc3ccc(Cl)cc3)C2=O)c1C` as the compound, how does the AC50 read?
The AC50 was 355 nM (active).

`O=C(Cn1cnc([N+](=O)[O-])n1)N/N=C/c1ccccc1O` was tested. Which AC50 did it give?
The AC50 was 4470 nM (active).

How did the AC50 turn out when `CCOc1cccc(/C(O)=C2/C(=O)C(=O)N(Cc3cccnc3)C2c2ccco2)c1` (stereo unspecified) was run?
Its AC50 is “inactive”.

`Nc1ccc(S(=O)(=O)Nc2nccs2)cc1` was tested. Which AC50 did it give?
The AC50 was “inactive”.

How did the AC50 turn out when `O=C(Nc1cnc2ccccc2c1)c1cccc(-n2cnnn2)c1` was run?
Its AC50 is 12600 nM (active).

For `Cc1ccc(/C=C/C(=O)NC(=S)Nc2ccccc2C(=O)NC2CCCCC2)cc1`, which AC50 is on record?
The AC50 was “inactive”.

`COc1ccccc1CCn1c(=O)c(-c2cc(F)cc(F)c2)nc2cncnc21` was tested. Which AC50 did it give?
The AC50 was 1580 nM (active).

How did the AC50 turn out when `O=C(O)CP(=O)(O)O` was run?
The AC50 was “inactive”.

`O=S(=O)(c1ccc(Cl)cc1)c1cnc(-c2cccnc2)nc1-c1ccccc1` was tested. Which AC50 did it give?
The AC50 was “inactive”.

For `CCCS(=O)(=O)N1CCCC(C(=O)NCCCN2CCN(c3ccccc3F)CC2)C1` (stereo unspecified), which AC50 is on record?
Its AC50 is “inactive”.

How did the AC50 turn out when `COCC(=O)N1CCC2(CCCN(c3ccncc3)C2)CC1` was run?
The AC50 was “inactive”.

How did the AC50 turn out when `CCOc1c2ccc(C(=O)NCCCCc3ccccc3)cc2nn1C` was run?
The AC50 was 2510 nM (active).

`COc1ccc(NC(=O)C(=O)NNC(=O)c2cccs2)c(OC)c1` was tested. Which AC50 did it give?
The AC50 was “inactive”.

For `COC(=O)[C@@]1(Cc2ccccc2)[C@H]2c3cc(C(=O)N4CCCC4)n(Cc4ccsc4Br)c3C[C@H]2CN1C(=O)c1ccccc1`, which AC50 is on record?
The AC50 was “inactive”.

With `CCOc1c2ccc(C(=O)NC3CCCc4ccccc43)cc2nn1C` (stereo unspecified) as the compound, how does the AC50 read?
Its AC50 is 10000 nM (active).

`N#Cc1ccc(-c2ccccc2)nc1SCC(=O)c1cccc(Cl)c1` was tested. Which AC50 did it give?
Its AC50 is 2000 nM (active).

For `C[C@@H](C[N+](C)(C)C)OC(N)=O`, which AC50 is on record?
The AC50 was “inactive”.

How did the AC50 turn out when `CCCn1nc2cc(C(=O)NCc3ccc(C)cc3)ccc2c1OC` was run?
Its AC50 is 14100 nM (active).

How did the AC50 turn out when `Cn1c[n+](C)cc1/C=N/O` was run?
Its AC50 is “inactive”.

With `N#Cc1ccc(CN2CCCC3(CCN(S(=O)(=O)c4ccccc4)CC3)C2)cc1` as the compound, how does the AC50 read?
Its AC50 is “inactive”.

`Cc1ccc(SCc2nnc(NC(=O)c3ccccc3)s2)cc1` was tested. Which AC50 did it give?
The AC50 was “inactive”.

Which AC50 does the source give for `CCOc1c2ccc(C(=O)NCc3ccc(OC(F)(F)F)cc3)cc2nn1C` here?
The AC50 was 2820 nM (active).

Which AC50 does the source give for `COc1ccccc1CCn1c(=O)c(-c2cccc(F)c2)nc2cncnc21` here?
Its AC50 is 1580 nM (active).

For `COc1ccc(CCN=CC2=C(O)CC(C)(C)CC2=O)cc1`, which AC50 is on record?
Its AC50 is “inactive”.

For `COC(=O)c1ccc(NC(=O)C2CCCCC2C(=O)O)cc1` (stereo unspecified), which AC50 is on record?
The AC50 was “inactive”.

Which AC50 does the source give for `COc1ccc2[nH]cc(CCNc3cc(-c4ccoc4)ncn3)c2c1` here?
The AC50 was 631 nM (active).
